Assay [1] has as its target Tumor necrosis factor (Homo sapiens) (UniProt P01375). Briefly: qHTS assay to identify small molecules that stimulate Tumor Necrosis Factor-alpha (TNF-alpha) secretion (AID 651757; active = well fitted curve in the direction sought with a large enough effect in the signal ratio; the % refers to the signal ratio; also: 0% is about no effect). Summed up: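 THP-1 cells were exposed to compounds for 17 hrs at 37 C, after which secreted TNF-alpha was measured by homogeneous HTRF (TR-FRET) using cryptate- and XL665-labeled anti-TNF-alpha antibodies, read after 3 hr at room temperature.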

A short description of assay [2]: qHTS assay for environmental chemicals that activate the Aryl hydrocarbon Receptor (AhR) signaling pathway (AID 651777). Also: % of control where 0% means no effect; nearly all actives have a fitted effect of over 15% in size. Particulars: 1A2-DRE human hepatoma cells, luciferase, 24 h; activation: hits give high values. In a few lines: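 Human hepatoma 1A2-DRE cells stably carrying a DRE/CYP1A2 promoter–luciferase reporter, 1,200 cells/well, exposed to compound 24 hr at 37 C. Luciferase read by One-Glo luminescence after 30 min at room temperature; increased signal marks AhR activation.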
For orientation: Quantitative high-throughput screening tests each substance at several concentrations.

Assay [3] has as its target Nuclear receptor ROR-gamma (Homo sapiens) (UniProt P51449). Description: qHTS assay for small molecule antagonists of the retinoid-related orphan receptor gamma (ROR-gamma) signaling pathway (AID 651802). Also: nearly all actives have a fitted effect of over 60% in size. Also: potency is read from the fitted curve at half-maximal effect. Summed up: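 CHO cells carrying TET-inducible ROR-gamma and an ROR response element–luciferase reporter were exposed to compound, then induced with doxycycline. After 16hr at 37C, luminescence was read; lower signal indicates antagonism.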

In assay [4] the target is Tyrosine-protein kinase Yes (Homo sapiens) (UniProt P07947). Description: qHTS for small molecule inhibitors of Yes1 kinase: Primary Screen (AID 686947). Also: nearly all actives have a fitted effect of over 60% in size. Also: potency is read from the fitted curve at half-maximal effect. In a few lines:
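ADP-Glo luminescence readout; final 4 nM Yes1, 0.1 mM ATP, 0.3 mg/mL poly(E4Y), Tris pH 7.5, MgCl2, DTT, Brij-35. 20 min compound preincubation, 60 min reaction at RT. Normalized to DMSO wells with and without enzyme.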

A short description of assay [5]: qHTS for small molecule inhibitors of Yes1 kinase: Counter Assay (AID 686950).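 Also: no kinase present so only ADP-Glo detection of a fixed ADP amount is tested; luminescence from ADP-Glo reporting ADP in a fixed ATP and ADP mixture; series mostly up to about 77 µM; 0% = DMSO wells with ATP plus ADP and -100% = ATP-only wells without ADP.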 In a few lines:
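Luminescence read-out from ADP-Glo quantifies a fixed ADP amount (0.02 mM ADP with 0.08 mM ATP) after 60 min at room temperature; signal is normalized between DMSO wells with ATP/ADP and with 0.1 mM ATP alone.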

A short description of assay [6]: qHTS for compounds that reverse cellular toxicity of Amyloid beta (A-beta) peptide in yeast: LOPAC Validation Assay (AID 720559).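 Also: plate controls were DMSO for no effect and equimolar ferric chloride plus clioquinol rescue for full effect.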 Summed up: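 Activity is expressed relative to DMSO and an equimolar ferric chloride/clioquinol mix. Compounds were pinned into medium with A-beta-expressing yeast, grown 48 hr at 30 C, then read by absorbance at 600 nm.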
A short description of assay [7]: qHTS for Activators of Parkin Expression: LOPAC Validation Assay (NLuc Reporter) (AID 720572;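 also: 0% = DMSO and 100% = positive control compound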). In a few lines: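 Parkin promoter-driven FLuc/NLuc neuronal reporter cells; 24 h plating, 7-pt dose response, 24 h at 37 C/5% CO2; FLuc then NanoLuc reagent, 10 min each, luminescence; DMSO/positive control normalized.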
Assay [8] in a line: qHTS for Activators of Parkin Expression: LOPAC Validation Assay (FLuc Reporter) (AID 720573;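 also: 0% = DMSO and 100% = positive control compounds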). In a few lines: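 A neuronal cell line harbouring FLuc and NLuc reporters behind the Parkin promoter was exposed to compounds for 24 h. Firefly luciferase signal, measured after 10 min with detection reagent, was scaled to DMSO and positive-control wells.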
The nature of assay [9]: qHTS assay for small molecule agonists of the antioxidant response element (ARE) signaling pathway measured by Nrf2-dependant transcriptional activity (AID 720636; active = well fitted curve in the direction sought with a large enough effect in the repeat runs; an effect the other way counts as inactive or inconclusive; also: % of control where 0% means no effect). Summed up: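 ARE-luc HepG2 cells carrying an Nrf2-responsive luciferase reporter, in medium with 1% dialyzed FBS, exposed to compound for 16 hr at 37 C, 5% CO2. Luminescence read 30 min after ONE-Glo addition.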

Assay [10] is described as follows: qHTS assay for small molecule antagonists of the retinoid-related orphan receptor gamma (ROR-gamma) signaling pathway - cell viability counter screen (AID 720652; active = well fitted curve in the direction sought with a large enough effect in the repeat runs; an effect the other way counts as inactive or inconclusive;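 also: compound exposure lasted 16 hr before ATP read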; also: potency is read from the fitted curve at half-maximal effect). Summed up: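 Counter screen in CHO cells carrying TET-inducible ROR-gamma and an ROR response element-luciferase reporter; cells plated 5 hr, compound pinned, doxycycline added, then 16 hr at 37 C. Viability read as intracellular ATP by CellTiter-Glo luminescence.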

Assay [11] is described as follows: qHTS assay for small molecule agonists of the antioxidant response element (ARE) signaling pathway measured by Nrf2-dependant transcriptional activity - cell viability counter screen (AID 720653; active = well fitted curve in the direction sought with a large enough effect in the repeat runs; an effect the other way counts as inactive or inconclusive; also: % is scaled to controls: 0 for no effect and ±100 for the full control effect). Particulars: ARE-bla HepG2 viability, CellTiter-Glo ATP luminescence, 16 h; max response: hits give low values. Summed up: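 Cytotoxicity counter screen: intracellular ATP quantified by CellTiter-Glo luminescence in the same ARE-bla HepG2 plates, after 16 h compound exposure and a 2 h beta-lactamase substrate step.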

In assay [12] the target is T1, Hexokinase-4 (Homo sapiens) + Glucokinase regulatory protein (Homo sapiens) (UniProt P35557+Q14397). Description: qHTS assay for inhibitors of recombinant human GCK-GKRP interaction: Diaphorase-coupled assay (AID 743205). In a few lines: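 Inhibitors of the GCK–GKRP complex relieve GKRP suppression of GCK, detected through a G6PDH–diaphorase cascade reducing resazurin. Human GST-GCK and FLAG-GKRP are used at 10 nM with 5 mM glucose and 0.4 mM ATP.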
T1 sequence (P35557 whole entry, looked up): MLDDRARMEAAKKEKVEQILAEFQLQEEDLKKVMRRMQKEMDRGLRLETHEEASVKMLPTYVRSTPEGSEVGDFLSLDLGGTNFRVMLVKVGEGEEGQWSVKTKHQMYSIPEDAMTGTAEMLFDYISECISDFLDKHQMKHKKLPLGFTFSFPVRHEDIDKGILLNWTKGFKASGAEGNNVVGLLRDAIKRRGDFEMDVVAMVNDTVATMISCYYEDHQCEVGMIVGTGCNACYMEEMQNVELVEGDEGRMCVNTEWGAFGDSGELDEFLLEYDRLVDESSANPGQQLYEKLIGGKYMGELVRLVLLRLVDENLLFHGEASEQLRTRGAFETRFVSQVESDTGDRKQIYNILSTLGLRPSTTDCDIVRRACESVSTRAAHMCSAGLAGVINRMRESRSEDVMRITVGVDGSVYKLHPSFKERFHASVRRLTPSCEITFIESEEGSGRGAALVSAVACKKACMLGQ
T1 sequence (Q14397 whole entry, looked up): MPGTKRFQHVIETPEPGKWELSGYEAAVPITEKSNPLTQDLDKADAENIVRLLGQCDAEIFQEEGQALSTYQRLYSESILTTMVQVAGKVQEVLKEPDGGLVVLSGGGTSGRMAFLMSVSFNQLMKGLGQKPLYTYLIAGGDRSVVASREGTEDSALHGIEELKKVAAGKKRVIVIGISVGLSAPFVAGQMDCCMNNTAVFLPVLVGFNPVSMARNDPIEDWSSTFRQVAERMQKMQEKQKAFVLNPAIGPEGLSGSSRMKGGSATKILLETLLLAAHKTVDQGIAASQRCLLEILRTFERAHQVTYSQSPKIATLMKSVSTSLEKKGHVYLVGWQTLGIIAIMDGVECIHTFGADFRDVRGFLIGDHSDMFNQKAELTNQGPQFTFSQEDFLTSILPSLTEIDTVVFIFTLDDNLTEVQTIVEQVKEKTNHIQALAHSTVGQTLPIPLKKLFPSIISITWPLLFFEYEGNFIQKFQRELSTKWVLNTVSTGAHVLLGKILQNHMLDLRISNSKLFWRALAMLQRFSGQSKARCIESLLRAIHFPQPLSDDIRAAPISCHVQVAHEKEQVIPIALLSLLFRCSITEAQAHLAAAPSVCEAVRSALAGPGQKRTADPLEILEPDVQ

The target in assay [13] is T1, Hexokinase-4 (Homo sapiens) + Glucokinase regulatory protein (Homo sapiens). Briefly: qHTS assay for inhibitors of recombinant human GCK-GKRP interaction: HTRF assay (AID 743207).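 Also: 0% = DMSO with GCK present and -100% = DMSO wells lacking GCK.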 In a few lines: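 Steps: dispense GCK–GKRP complex (5 nM each, GST- and FLAG-tagged) with 2 uM S6P; pin in compounds; add XL665/Eu-cryptate-labelled antibodies; incubate 60 min at room temperature; read time-resolved FRET at 665 and 615 nm.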

Assay [14] can be described thus: qHTS Assay for Identifying Gametocytocidal Compounds (AID 743244).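 Also: % is scaled to controls: 0 for no effect and ±100 for the full control effect; actives lower the fluorescent signal which means gametocytes are killed.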 The note with it: P. falciparum 3D7 stage III-V gametocytes, alamarBlue, 72 h; max response: hits give low values. Summed up: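 Late gametocytes (III–V), P. falciparum 3D7; 72 h drug, then 24 h alamarBlue; resazurin reduction read by fluorescence.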
Assay [15] is described as follows: qHTS assay for cell viability of HEK293 cells (AID 743288). Also: nearly all actives have a fitted effect of over 50% in size. Also: potency is read from the fitted curve at half-maximal effect. As to max response: % is scaled to controls: 0 for no effect and ±100 for the full control effect. The note with it: ATP luminescence (CellTiter-Glo), 18 h; max response: hits give low values. In a few lines: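 The Tox21 protocol used parental HEK293 cells treated for 18 h at 37 C with compounds delivered by pintool; ATP-coupled luminescence after 30 min at room temperature gave viability.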
The target in assay [16] is Peroxisome proliferator-activated receptor alpha (Homo sapiens) (UniProt Q07869). Description: qHTS assay for small molecule agonists of the peroxisome proliferator-activated receptor alpha (PPARalpha) signaling pathway (AID 651778). Also: % of control where 0% means no effect. Particulars: PathHunter PPARalpha complementation, chemiluminescence, 6 h; hits give high values. Summed up:
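Chemiluminescence from complemented enzyme reported PPARalpha activation in cells after 6 hr of compound treatment at 37 C. The detection reagent was incubated for 60 min at room temperature, and compounds were scored as agonists.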

The nature of assay [17]: qHTS assay for cell viability of the p53RE-bla HCT-116 cell line (AID 743292). Also: % is scaled to controls: 0 for no effect and ±100 for the full control effect; nearly all actives have a fitted effect of over 55% in size. In a few lines:
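CellSensor p53RE-bla HCT-116 cells (4,000/well) pre-incubated 5 h at 37 C, then exposed to compounds in DMSO for 16 h at 37 C. Viability read as ATP content by CellTiter-Glo luminescence after 30 min at room temperature.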

“And” between values parts separate entries of the source, which are not always exact repeats. Equal values may be shown once. A number with no mark means an inactive call. Inconclusive results are not listed. The source made the active and inactive calls. Unless noted, calls follow the shape of the dose curve; as a rule, active = well fitted curve in the direction sought with a large enough effect; inconclusive = small, poorly fitted or top-dose-only effect, or another doubt; inactive = no such curve, though single readings can be large; an effect the other way counts as inactive or inconclusive.

Chain of Peroxisome proliferator-activated receptor alpha (Homo sapiens) (Q07869 whole entry, looked up): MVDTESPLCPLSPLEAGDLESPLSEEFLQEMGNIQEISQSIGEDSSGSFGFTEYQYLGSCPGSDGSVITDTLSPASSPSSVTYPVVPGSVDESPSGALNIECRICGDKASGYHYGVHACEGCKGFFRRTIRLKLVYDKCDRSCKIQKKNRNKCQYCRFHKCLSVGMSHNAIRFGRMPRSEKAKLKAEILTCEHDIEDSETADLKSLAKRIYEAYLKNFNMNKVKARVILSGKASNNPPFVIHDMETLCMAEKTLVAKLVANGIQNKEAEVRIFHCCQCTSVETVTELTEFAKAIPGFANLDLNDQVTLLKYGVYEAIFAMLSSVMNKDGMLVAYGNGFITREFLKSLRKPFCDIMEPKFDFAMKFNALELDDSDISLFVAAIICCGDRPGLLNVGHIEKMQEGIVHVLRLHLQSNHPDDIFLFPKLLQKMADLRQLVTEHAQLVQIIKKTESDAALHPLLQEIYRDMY
Chain of Tumor necrosis factor (Homo sapiens) (P01375 whole entry, looked up): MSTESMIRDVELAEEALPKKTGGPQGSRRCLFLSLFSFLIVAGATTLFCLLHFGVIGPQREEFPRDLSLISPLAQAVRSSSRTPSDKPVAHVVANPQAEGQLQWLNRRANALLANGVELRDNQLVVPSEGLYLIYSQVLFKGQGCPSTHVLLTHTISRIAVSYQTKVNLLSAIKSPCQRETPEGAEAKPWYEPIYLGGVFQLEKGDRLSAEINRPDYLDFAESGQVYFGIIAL
Chain of Nuclear receptor ROR-gamma (Homo sapiens) (P51449 whole entry, looked up): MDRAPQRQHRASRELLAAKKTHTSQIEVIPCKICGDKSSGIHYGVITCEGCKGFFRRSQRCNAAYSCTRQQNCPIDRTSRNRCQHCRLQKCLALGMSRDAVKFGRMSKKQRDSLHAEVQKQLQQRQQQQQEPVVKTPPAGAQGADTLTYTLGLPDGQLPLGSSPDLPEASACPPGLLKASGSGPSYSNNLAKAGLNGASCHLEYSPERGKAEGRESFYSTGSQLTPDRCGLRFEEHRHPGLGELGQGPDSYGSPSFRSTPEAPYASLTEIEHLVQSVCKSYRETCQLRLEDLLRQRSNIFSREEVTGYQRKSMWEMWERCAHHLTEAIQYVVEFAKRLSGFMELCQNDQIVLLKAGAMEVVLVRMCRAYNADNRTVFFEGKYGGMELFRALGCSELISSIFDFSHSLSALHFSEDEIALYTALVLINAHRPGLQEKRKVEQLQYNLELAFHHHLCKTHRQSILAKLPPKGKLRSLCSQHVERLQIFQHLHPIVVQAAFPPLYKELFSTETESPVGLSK
Chain of Tyrosine-protein kinase Yes (Homo sapiens) (P07947 whole entry, looked up): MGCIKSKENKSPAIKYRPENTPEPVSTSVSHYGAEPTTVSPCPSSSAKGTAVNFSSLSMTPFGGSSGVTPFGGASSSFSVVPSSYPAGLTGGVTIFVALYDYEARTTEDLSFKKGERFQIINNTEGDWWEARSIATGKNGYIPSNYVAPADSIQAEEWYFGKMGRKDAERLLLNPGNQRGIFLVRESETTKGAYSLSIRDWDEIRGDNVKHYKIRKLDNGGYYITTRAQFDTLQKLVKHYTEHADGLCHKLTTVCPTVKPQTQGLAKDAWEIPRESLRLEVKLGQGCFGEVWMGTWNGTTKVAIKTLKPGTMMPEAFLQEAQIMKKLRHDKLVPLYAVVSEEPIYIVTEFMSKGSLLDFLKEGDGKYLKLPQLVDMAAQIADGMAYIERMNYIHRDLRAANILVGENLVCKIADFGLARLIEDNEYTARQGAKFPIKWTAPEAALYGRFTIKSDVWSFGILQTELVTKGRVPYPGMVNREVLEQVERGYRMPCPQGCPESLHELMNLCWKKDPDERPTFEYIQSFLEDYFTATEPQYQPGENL

Consider `CC/C(=C(\c1ccccc1)c1ccc(OCCN(C)C)cc1)c1ccccc1`, for which the outcome in [1], in assay [5], in assay [6], in [12] and in [13] was inactive. Besides, the activation in assay [2] is -5.69% and -2.28%. The Potency in [3] is 29.8 µM (active); in assay [10], 66.8 µM (active); in [15] it was 70.8 µM (active). Moreover, the Potency entry in assay [4], in assay [7], in [8] and in assay [9] was “inactive” throughout. For the same compound, the max response in assay [11] was -20.9%; in assay [14], 10%.
With `COc1cc2ncnc(-n3nc(-c4ccccn4)nc3N)c2cc1OC`, in assay [4], the Potency was 2.74 µM (active). The compound was called inactive in [5].
As for `O=C1NC(=O)C(c2ccccc2)(c2ccccc2)N1`, the outcome in [1], in assay [6], in [12] and in assay [13] was inactive. Besides, in [2], the activation is -0.809% and 0.125% and -0.632%. Further, the max response in assay [16] was -3.11% and -0.24% and -0.609%; in assay [11], -13.1% and -3.11% and 0.97%; in assay [14], -6.42% and 2.98% and 10.3%; in assay [15], 6.32% and -2.27% and 1.15%. Further, the Potency entry in assay [3], in assay [7], in assay [8], in assay [9], in assay [10] and in assay [17] was “inactive” each time.
Take `CC(=O)N[C@@H](CS)C(=O)O`: the activation in [2] was -0.0175%. In addition, the max response in [16] is -0.248%; in assay [11] it was 3.38%; in [14], 4.68% and -17%; in assay [15], -3.84%. For the same compound, the compound was called inactive in assay [6], in assay [12] and in assay [13]. In addition, the Potency result in [7], in assay [8], in [9] and in assay [17] was “inactive” each time.
Consider `CC(=O)c1ccc(S(=O)(=O)NC(=O)NC2CCCCC2)cc1`, for which the call in assay [1], in assay [6], in [12] and in assay [13] was inactive. Besides, the activation in [2] is -0.49% and 0.0331%. For the same compound, the max response was 9.98% and -1.51% in assay [16]; 2.45% and -5.62% in assay [11]; -4.23% and -12.4% in [14]; 4.87% and -10.8% in assay [15]. Also, the Potency result in assay [3], in [7], in assay [8], in assay [9], in [10] and in assay [17] was “inactive” each time.

For the origin of these results see PubChem BioAssay (NCATS).
